Measured values published in PubChem BioAssay AID1159580 (chemical genetic matrix, 2015).
Several values for one entry are separate records, joined by “and”; a condition that tells them apart may be missing. Identical values can stand only once. Out of some 5,500 compounds screened, about 2,000 (36%) were called active. Another 18% or so got no clear call; they are omitted. No stated cut-off is given here; in the data, active means normalized growth mostly below about 0.91 (no sharp cut-off); inconclusive means no clear call, values can overlap the other calls; inactive means mostly above about 0.92. Some of the results follow.

Assay: chemical genetic growth profiling, strain panel (AID 1159580);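 further: tested at 20 µM; growth read once vehicle control cultures reached saturation at 30 °C; 1 = growth at the plate median or of vehicle wells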
Conditions: growth OD

Measured: normalized growth

ClC1=C(Cl)C2(Cl)C3C4CC(C5OC45)C3C1(Cl)C2(Cl)Cl (configuration not stated)
inactive: S. cerevisiae deletion strains, locus YAL013W, strain DEP1, stronger effect = lower value 0.992 | S. cerevisiae deletion strains, locus YBR021W, strain FUR4, stronger effect = lower value 0.948 and 0.959 | S. cerevisiae deletion strains, locus YBR229C, strain ROT2, stronger effect = lower value 0.997 and 1 | S. cerevisiae deletion strains, locus YCL029C, strain bik1, stronger effect = lower value 0.967 and 1.02 | S. cerevisiae deletion strains, locus YDL035C, strain GPR1, stronger effect = lower value 0.981 and 0.974 | S. cerevisiae deletion strains, locus YDL074C, strain BRE1, stronger effect = lower value 1.03 | S. cerevisiae deletion strains, locus YDL101C, strain DUN1, stronger effect = lower value 0.993 and 1 | S. cerevisiae deletion strains, locus YDL134C, strain PPH21, stronger effect = lower value 0.998 and 0.988 | S. cerevisiae deletion strains, locus YDL185W, strain tfp1, stronger effect = lower value 0.996 and 1.03 | S. cerevisiae deletion strains, locus YDL192W, strain arf1, stronger effect = lower value 0.986 and 1.01 | S. cerevisiae deletion strains, locus YDR101C, strain arx1, stronger effect = lower value 0.973 and 1.01 | S. cerevisiae deletion strains, locus YDR150W, strain NUM1, stronger effect = lower value 1 and 0.976 | S. cerevisiae deletion strains, locus YDR162C, strain NBP2, stronger effect = lower value 0.999 and 0.969 | S. cerevisiae deletion strains, locus YDR318W, strain mcm21, stronger effect = lower value 0.983 and 1.01 | S. cerevisiae deletion strains, locus YDR388W, stronger effect = lower value 0.97 and 1.01 | S. cerevisiae deletion strains, locus YDR502C, strain sam2, stronger effect = lower value 0.983 and 1 | S. cerevisiae deletion strains, locus YEL061C, strain CIN8, stronger effect = lower value 1 | S. cerevisiae deletion strains, locus YER110C, stronger effect = lower value 0.971 and 1.02 | S. cerevisiae deletion strains, locus YER155C, strain BEM2, stronger effect = lower value 0.982 and 1.01 | S. cerevisiae deletion strains, locus YER167W, strain BCK2, stronger effect = lower value 0.976 and 0.99 | S. cerevisiae deletion strains, locus YGL078C, strain dbp3, stronger effect = lower value 0.978 and 1.01 | S. cerevisiae deletion strains, locus YGL086W, strain mad1, stronger effect = lower value 0.983 and 1.01 | S. cerevisiae deletion strains, locus YGL248W, strain PDE1, stronger effect = lower value 1 and 1.01 | S. cerevisiae deletion strains, locus YGR078C, strain PAC10, stronger effect = lower value 1 and 1.01 | S. cerevisiae deletion strains, locus YGR135W, strain pre9, stronger effect = lower value 0.988 and 0.995 | S. cerevisiae deletion strains, locus YGR229C, strain SMI1, stronger effect = lower value 0.971 | S. cerevisiae deletion strains, locus YGR252W, strain gcn5, stronger effect = lower value 0.968 and 0.972 | S. cerevisiae deletion strains, locus YHR030C, strain SLT2, stronger effect = lower value 0.99 and 1.04 and 1.01 | S. cerevisiae deletion strains, locus YHR079C, strain IRE1 (second series), stronger effect = lower value 0.971 and 1.01 | S. cerevisiae deletion strains, locus YHR079C, strain IRE1, stronger effect = lower value 1.01 | S. cerevisiae deletion strains, locus YHR094C, strain hxt1, stronger effect = lower value 0.974 and 1.01 | S. cerevisiae deletion strains, locus YHR129C, strain ARP1, stronger effect = lower value 0.998 and 1.02 | S. cerevisiae deletion strains, locus YHR200W, strain rpn10, stronger effect = lower value 0.978 and 1.02 | S. cerevisiae deletion strains, locus YIL066C, strain RNR3, stronger effect = lower value 1 and 0.968 | S. cerevisiae deletion strains, locus YIL073C, strain SPO22, stronger effect = lower value 0.919 and 1.08 | S. cerevisiae deletion strains, locus YIL125W, strain kgd1, stronger effect = lower value 0.985 and 1.01 | S. cerevisiae deletion strains, locus YIR030C, strain dcg1, stronger effect = lower value 0.979 and 1.02 | S. cerevisiae deletion strains, locus YJL095W, strain BCK1, stronger effect = lower value 1.02 and 1.05 and 1.06 | S. cerevisiae deletion strains, locus YJL134W, strain LCB3, stronger effect = lower value 0.982 and 1.01 | S. cerevisiae deletion strains, locus YJL168C, strain set2, stronger effect = lower value 0.98 and 1.01 | S. cerevisiae deletion strains, locus YJL187C, strain SWE1 (second series), stronger effect = lower value 0.991 and 1.02 | S. cerevisiae deletion strains, locus YJR043C, strain POL32, stronger effect = lower value 0.975 and 0.987 | S. cerevisiae deletion strains, locus YJR066W, strain TOR1, stronger effect = lower value 0.962 | S. cerevisiae deletion strains, locus YJR075W, strain HOC1, stronger effect = lower value 1 and 1.03 | S. cerevisiae deletion strains, locus YKL009W, strain mrt4, stronger effect = lower value 0.988 and 1.01 | S. cerevisiae deletion strains, locus YKL068W, stronger effect = lower value 0.986 and 1 | S. cerevisiae deletion strains, locus YKL085W, strain MDH1 (second series), stronger effect = lower value 0.983 and 0.995 | S. cerevisiae deletion strains, locus YKL085W, strain MDH1, stronger effect = lower value 0.983 and 0.995 | S. cerevisiae deletion strains, locus YKL190W, strain CNB1, stronger effect = lower value 1 and 0.986 | S. cerevisiae deletion strains, locus YKR001C, strain vps1, stronger effect = lower value 0.98 and 1.02 | S. cerevisiae deletion strains, locus YLR039C, strain RIC1, stronger effect = lower value 0.975 and 1.15 | S. cerevisiae deletion strains, locus YLR058C, strain SHM2, stronger effect = lower value 0.984 and 1.02 | S. cerevisiae deletion strains, locus YLR102C, strain apc9, stronger effect = lower value 0.984 and 1.01 | S. cerevisiae deletion strains, locus YLR113W, strain HOG1, stronger effect = lower value 0.937 | S. cerevisiae deletion strains, locus YLR262C, strain YPT6, stronger effect = lower value 0.953 and 1.24 | S. cerevisiae deletion strains, locus YLR268W, strain sec22, stronger effect = lower value 0.977 and 1.02 | S. cerevisiae deletion strains, locus YLR330W, strain CHS5, stronger effect = lower value 0.996 and 1.01 | S. cerevisiae deletion strains, locus YLR342W, strain FKS1 (second series), stronger effect = lower value 0.984 and 0.998 | S. cerevisiae deletion strains, locus YLR371W, strain rom2, stronger effect = lower value 0.97 and 1.02 | S. cerevisiae deletion strains, locus YLR418C, strain cdc73, stronger effect = lower value 0.964 and 0.976 | S. cerevisiae deletion strains, locus YML016C, strain PPZ1, stronger effect = lower value 0.996 and 1 | S. cerevisiae deletion strains, locus YML032C, strain rad52, stronger effect = lower value 0.967 and 0.998 | S. cerevisiae deletion strains, locus YML124C, strain tub3, stronger effect = lower value 0.973 and 1.01 | S. cerevisiae deletion strains, locus YMR078C, strain ctf18, stronger effect = lower value 0.973 and 1.01 | S. cerevisiae deletion strains, locus YMR223W, strain ubp8, stronger effect = lower value 0.975 and 1.01 | S. cerevisiae deletion strains, locus YMR263W, strain SAP30, stronger effect = lower value 1.01 | S. cerevisiae deletion strains, locus YMR307W, strain GAS1, stronger effect = lower value 0.909 and 0.97 | S. cerevisiae deletion strains, locus YNL067W, strain RPL9B, stronger effect = lower value 0.999 and 1.04 | S. cerevisiae deletion strains, locus YNL128W, strain TEP1, stronger effect = lower value 0.994 and 1.02 | S. cerevisiae deletion strains, locus YNL153C, strain GIM3, stronger effect = lower value 0.999 and 1.03 | S. cerevisiae deletion strains, locus YNL183C, strain NPR1, stronger effect = lower value 0.948 | S. cerevisiae deletion strains, locus YNL233W, strain BNI4, stronger effect = lower value 0.994 and 1.06 | S. cerevisiae deletion strains, locus YNL250W, strain rad50, stronger effect = lower value 0.965 and 1 | S. cerevisiae deletion strains, locus YNL271C, strain bni1, stronger effect = lower value 0.975 and 1.01 | S. cerevisiae deletion strains, locus YNL298W, strain CLA4, stronger effect = lower value 0.97 and 1.01 | S. cerevisiae deletion strains, locus YNL307C, strain MCK1, stronger effect = lower value 0.947 and 1.02 | S. cerevisiae deletion strains, locus YNL322C, strain KRE1, stronger effect = lower value 0.998 | S. cerevisiae deletion strains, locus YNR052C, strain pop2, stronger effect = lower value 0.965 and 1.01 | S. cerevisiae deletion strains, locus YOL006C, strain TOP1, stronger effect = lower value 1.01 | S. cerevisiae deletion strains, locus YOL012C, strain htz1 0.925 and 0.987 | S. cerevisiae deletion strains, locus YOL147C, strain pex11, stronger effect = lower value 0.966 and 1.02 | S. cerevisiae deletion strains, locus YOR061W, strain CKA2, stronger effect = lower value 0.998 and 1 | S. cerevisiae deletion strains, locus YOR069W, strain VPS5, stronger effect = lower value 0.995 and 1.01 | S. cerevisiae deletion strains, locus YOR136W, strain idh2, stronger effect = lower value 0.974 and 1.02 | S. cerevisiae deletion strains, locus YOR144C, strain elg1, stronger effect = lower value 0.97 and 1 | S. cerevisiae deletion strains, locus YOR184W, strain ser1, stronger effect = lower value 0.967 and 1.01 | S. cerevisiae deletion strains, locus YOR231W, strain MKK1, stronger effect = lower value 1.04 | S. cerevisiae deletion strains, locus YOR316C, strain cot1, stronger effect = lower value 0.976 and 1.01 | S. cerevisiae deletion strains, locus YPL055C, strain LGE1, stronger effect = lower value 0.999 | S. cerevisiae deletion strains, locus YPL241C, strain CIN2, stronger effect = lower value 0.999 and 1.01 | S. cerevisiae deletion strains, locus YPL256C, strain CLN2, stronger effect = lower value 1.04 | S. cerevisiae deletion strains, locus YPR119W, strain clb2, stronger effect = lower value 0.974 and 1.01 | S. cerevisiae deletion strains, locus YPR141C, strain kar3, stronger effect = lower value 0.969 and 1.01 | S. cerevisiae deletion strains, locus YPR163C, strain tif3, stronger effect = lower value 0.961 and 1.01 | S. cerevisiae deletion strains, locus YPR167C, strain met16, stronger effect = lower value 0.983 and 1.01 | S. cerevisiae deletion strains, strain wtn01, stronger effect = lower value 0.971 and 1.03 | S. cerevisiae strains, strain wild type, stronger effect = lower value 0.994 and 1.01
